# Reference: PubChem BioAssay AID652067 (The Scripps Research Institute Molecular Screening Center, 2013)
# Hit rate of the full screen: of about 370,000 compounds, about 5,400 (1.5%) were called active.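 Rule for the calls: active = activation above the mean of all tested compounds plus 3 SD (cut at about 5.5% in these data); inactive = the rest.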 Many of the other results were omitted from the sample, so actives are more common in it than they were.
# System: DAF-12 nuclear receptor (Haemonchus contortus)
# Assay: hcDAF-12 driven luciferase reporter activation – cell-based, luminescence, HEK293, lit1-tk-luc reporter, primary screen (AID 652067);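 note: 100% = response to 3 µM Δ7-dafachronic acid high control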
# Conditions: HEK293 hcDAF-12 lit1-tk-luc reporter, at 6.8 µM, hits give high values
row,Compound,activation
1,COc1ccc(-c2nc(CS(=O)CC(=O)N3CCC4(CC3)OCCO4)c(C)o2)cc1 (stereo not given),-0.05% (inactive)
2,CO[C@H]([C@H](C)/C=C/N(C)C=O)[C@@H](C)C(=O)CC[C@H](C)[C@H](O)[C@H](C)[C@H]1OC(=O)/C=C/C(C)=C/[C@H](O)[C@H](OC)C[C@@H]2C=CC[C@@H](C[C@H](OC)[C@@]3(CO3)[C@@H](OC)C[C@@H](OC)[C@@H]1C)O2,0.14% (inactive)
3,Cc1cc(C)c2c(c1)NP(=S)(c1ccccc1)N2 (stereo not given),4.47% (inactive)
4,COc1ccc2c(c1)NP(=S)(c1ccccc1)N2 (stereo not given),13.1% (active)
5,CN(C)CC1CCCCC1OC(=O)c1ccc(Cl)c(Cl)c1 (stereo not given),0.25% (inactive)
6,O=C(CCN1CCCCC1)NCC(=O)Nc1ccc(Br)cc1C(=O)c1ccccc1,-0.6% (inactive)
7,COc1ccc(C(=O)C2CN(C)CC2C(=O)c2ccc(OC)cc2)cc1 (stereo not given),8.46% (active)
8,CN1CCN(/N=C/c2c[nH]c3ccccc23)CC1,1.53% (inactive)
9,CCCCn1c(=O)c(C(=O)Nc2ccccc2Cl)c(O)c2ccccc21,5.68% (active)
10,CNP1(NC)=Nc2nn(-c3ccccc3)c(N)c2C(c2ccccc2)=N1,-1.95% (inactive)
11,CN(c1ccccc1)c1ccc([N+](=O)[O-])c2nonc12,-1.36% (inactive)
12,CCOc1ccc(C2SCC(=O)Nc3c2c(C)nn3C2CCOC(C)(C)C2)cc1 (stereo not given),-2.48% (inactive)
13,CCCCCn1c(=O)c(C(=O)NCc2ccccc2)c(O)c2ccccc21,-0.29% (inactive)
14,COc1ccc(C(=O)CC2C(=O)N(C)C(=O)N(C)C2=O)cc1,0.97% (inactive)
15,CCC/C(=N\O)c1c[nH]c2ccccc12,6.34% (active)
16,Cc1ccc(C2CN(C)CC2C(=O)c2ccc(F)cc2)cc1 (stereo not given),0.06% (inactive)
17,Cc1ccccc1CCC[C@@H](CC1CCCCC1)CN(C)C(=O)Oc1ccccc1,4.88% (inactive)
18,COP(=O)(Sc1ccccc1)C(Cc1ccccc1)NC(=O)OCc1ccccc1 (stereo not given),-1.13% (inactive)
19,CCCCCn1c(=O)c(C(=O)Nc2c(C)n(C)n(-c3ccccc3)c2=O)c(O)c2ccccc21,-0.09% (inactive)
20,CS(=O)(=O)N1CCC2CCNC2C1 (stereo not given),-0.6% (inactive)
